An excerpt weighted towards active compounds, which were near 0.4% of everything screened.
AID504770: growth inhibitors of E. coli YBA685 in a screen for V. cholerae RctB (chromosome II replication) inhibitors | E. coli YBA685 rctB-dependent plasmid, OD600 growth, 3 h; active compounds read low | z-score (test concentration not listed) | 0.27% of 130,000 active; in the data active = z-score below about -2, passing the limit was not always enough
CapD inh: inhibitors of Bacillus anthracis CapD enzyme. purified CapD enzyme, fluorescence intensity read-out; active compounds read low. z-score (concentration not given with the values). 0.23% of 140,000 active. AID 492967; in the data active = z-score mostly below about -2.9, no sharp cut-off; inactive = mostly above about -1.9
Numbers without * were called inactive; nt = no result given.

SMILES	AID504770	CapD inh
CCc1ccc(Nc2cc(=O)oc3ccccc23)cc1	0.6	0.065
O=C(c1cccnc1)N(c1ccc(F)cc1)c1nc2ccccc2s1	-1.75	-0.07
N/C(=N\OC(=O)c1ccccc1)c1cccnc1	-1	nt
Cc1cccc(CCCOCCOC(=O)N2CCC(O)(c3ccc(Cl)cc3)CC2)n1	nt	0.56
O=C(Nc1ccc(NC(=O)c2ccccc2O)cc1)c1ccccc1	1.1	0.315
CCCNC(=O)c1c(C)cc(=O)oc1C	-0.4	-1.63
O=C(Cc1ccccc1)N1CCC(c2ccccc2)=N1	-1.05	0.735
N#CC(C#N)=NNc1ccc(SC(F)F)cc1	-3.35*	nt
Cc1ccc(N=NN(C)C)cc1	-6.65*	-1.04
CCOc1ccc(C(=O)NNC(=O)OCCN2CCN(Cc3cc(OC)c4c(c3)OCO4)CC2)cc1	nt	0.315
O=C(NCCSc1ccc(Cl)cc1)Nc1ccccc1	-4.5*	10.5
NC(=O)CSc1nnc(Cc2cc(=O)[nH]c(=O)[nH]2)n1-c1ccccc1	-0.35	-5.03*
CN(C)Cc1ccccc1C#N	-0.35	nt
COc1ccc(OCC(=O)N2c3ccccc3Sc3ccccc32)cc1	-0.1	5.55
CC(Oc1cccc(Cl)c1)C(=O)O/N=C(\N)c1cccnc1 (configuration not stated)	-0.6	-6.04*
Cc1ccc(P(=Nc2ccc(S(N)(=O)=O)cc2)(Oc2ccccc2)C(C)(C)C)o1 (configuration not stated)	-0.75	nt
CN1C2CCC1CC(NC(=O)CS(=O)(=O)c1ccccc1)C2 (configuration not stated)	0.05	0.215
Cn1ncc(Br)c1N1C(=O)C=CC1=O	-3.05*	-0.25
CN(C)N=Nc1ccc(S(=O)(=O)NC(=O)Cc2ccccc2)cc1	0.75	-1.38
Cc1ccc(C=Nc2ccc(C)cc2)cc1	nt	0.12
Cc1cc(=O)oc(C)c1C(=O)NCc1ccccc1	0.3	-3.69*
O=C(CSc1nnc(Cc2cc(=O)[nH]c(=O)[nH]2)n1-c1ccccc1)N1CCCC1	0.7	-0.125
OCCN1CCN(C(c2ccccc2)c2ccc3cccnc3c2O)CC1 (configuration not stated)	2.9	-5.25*
Nc1cc(-c2ccc(Br)cc2)no1	-0.15	0.75
CN(C)/C=C/C(=O)c1ccsc1	-1.65	-6.34*
SMILES	AID504770	CapD inh
COc1cc(/C=C/C(=O)NCCn2ccc3ccccc32)cc(OC)c1OC	-0.15	7.89
O=C(CCn1[nH]c(=O)ccc1=O)Nc1nc(SCc2ccc(Cl)cc2)n[nH]1	-0.05	nt
O=C(O)c1ccc(C2Nc3ccccc3C3C=CCC32)cc1 (configuration not stated)	2.55	-7.87*
COc1cc(S(=O)(=O)n2cccn2)c(OC)cc1Cl	0.5	nt
CCN(CC)c1ncc2c(=S)[nH]c(=S)[nH]c2n1	-0.1	-1.46
N#Cc1cc(-c2ccc(Cl)cc2)no1	-2.55*	nt
Cc1noc(C)c1S(=O)(=O)N(CCC#N)Cc1ccccc1	-0.7	-0.2
Oc1c(C(c2ccccc2)N2CCOCC2)ccc2cccnc12 (configuration not stated)	-0.35	-0.8
O=C(O)CCCC(=O)Nc1ccccc1Oc1ccccc1	-0.45	-1.98*
O=C(NCCCSc1ccccc1)Nc1ccccc1	0.05	nt
Cn1c(=O)c(C2=NN=C3NNC(c4ccccc4)C32)c(O)c2ccccc21 (configuration not stated)	0	6.11
COC(=O)c1nc(S(C)(=O)=O)ncc1Cl	-2.7*	nt
[O-]c1n[n+](-c2ccccc2)no1	-3.05*	0.27
CN(C)c1ccc(CN(CC2CCCO2)S(=O)(=O)c2ccccc2C#N)cc1 (configuration not stated)	0.7	nt
Cc1noc(/C=C/N(C)C)c1S(=O)(=O)N(CCc1ccccc1)Cc1ccccc1	2.4	-4.35*
Cc1nn(-c2ccccc2)nc1CNS(=O)(=O)c1cccs1	-3.3*	-0.15
O=C(O)/C=C1\SC(=O)N(c2ccccc2)C1=O	0.35	nt
O=c1sn(-c2ccc(F)c(Cl)c2)c(=O)n1C1Cc2ccccc2C1	-3.3*	0.25
CC(CNS(=O)(=O)c1ccccc1)(c1ccccc1)N1CCCCC1 (configuration not stated)	-4.1*	-0.07
Cn1ccccc1=S	0.95	nt
O=C1NC(=O)/C(=C\C=C\c2ccccc2)S1	0.5	0.62
Cc1noc(/C=C/N(C)C)c1S(=O)(=O)NCCN1CCC(Cc2ccccc2)CC1	-0.45	-2.55
CC(=O)N(C(C)=O)S(=O)(=O)c1ccc(N=NN(C)C)cc1	-1.55	-5.13*
CCOC(=O)c1cnc2ccccc2c1NCCCN1CCOCC1	1.4	0.525
CCCc1c(C)nc2cc(-c3sccc3-n3c(C)ccc3C)nn2c1C	nt	-0.715
SMILES	AID504770	CapD inh
CC(=O)N1CCc2cc(S(=O)(=O)CCC(=O)Nc3ccc(C)cn3)ccc21	-0.15	1.07
CCC(=O)c1cn(CC(=O)N2CCc3ccccc32)c2ccccc12	-0.05	0.045
CC(C)(O/N=C(/C(=O)N[C@@H]1C(=O)N2C(C(=O)[O-])=C(C[n+]3ccccc3)CS[C@H]12)c1csc(N)n1)C(=O)O	nt	1.52
CCc1nnc(NC(=O)CSc2nnc(NC(=O)c3cccc([N+](=O)[O-])c3C)s2)s1	nt	0.125
Cc1ccc2c(=O)cc(-c3ccc(F)cc3)oc2c1	-0.05	-0.205
Cn1nc2c3c(cccc3c1=O)-c1ccccc1-2	-0.5	nt
O=c1c2sccc2nc(SCc2cc(=O)n3cc(Br)ccc3n2)n1C1CC1	0.15	-0.215

Screens (PubChem BioAssay)
